PubChem BioAssay AID624168 (Sanford-Burnham Center for Chemical Genomics, 2012)
About 800 (0.22%) of roughly 360,000 compounds were called active.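 How the source made its calls: active means activation of at least 8% versus controls, or a plate z-score of at least 8; inactive means the rest.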 This excerpt belongs to a sample that is enriched for actives.

Assay: activators of alpha-DG glycosylation, primary screen, uHTS, Pro5-aDG cells, AlphaScreen (AID 624168);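 further: Pro5 are CHO cells carrying HIG-tagged alpha-DG that lacks glycosylation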
Settings: alpha-DG glycosylation AlphaScreen (IIH6), at 10 µM, hits give high values, 0% Pro5, 100% B10-LARGE cell signal

SMILES	activation
CC(C)c1cccc(C(C)C)c1Nc1cn[nH]c1	0.6% (inactive)
Cc1ccc(Nc2cc(=O)n(C3CCCCC3)c(=O)[nH]2)cc1C	0.5% (inactive)
CC(C)(C)OC(=O)N1CCC(C(=O)NNC(=O)c2ccc(Cl)cc2Cl)CC1	0.1% (inactive)
COc1ccc(CCNC(=O)c2ccc(CS(=O)(=O)c3ccc(Br)cc3)o2)cc1OC	-0.2% (inactive)
CCOC(=O)c1cc2sccc2n1Cc1ccc(C#N)cc1	0% (inactive)
CC(C)Oc1cc(F)ccc1-c1cc(C(=O)Nc2ccc(F)cc2)[nH]n1	0% (inactive)
CCCn1c(=N)n(CC(=O)c2ccc(Cl)c(Cl)c2)c2ccccc21	9.7% (active)
CCCOc1ccc(C2NC(=O)NC(c3ccccc3)=C2C(C)=O)cc1OCC (stereo not given)	-0.1% (inactive)
Clc1ccc(-c2cc(-c3ccccn3)on2)c(Cl)c1	0.1% (inactive)
Cc1ccc(NC(=O)CN(C)CC(=O)Nc2cccc(F)c2)cc1[N+](=O)[O-]	10% (active)
CN(C)CCCNC(=O)/C=C/c1ccc(OCc2c(F)cccc2Cl)cc1	13.4% (active)
Cc1ccc(C)c(C(=O)N2CCC(n3nccc3NC(=O)C3CC3)CC2)c1	0.3% (inactive)
COc1ccc(CCCNC(=O)C2Cc3c(-c4cccc(C(N)=O)c4)ccnc3O2)cc1 (stereo not given)	0.1% (inactive)
O=C(/C=C/c1ccc(Cl)cc1)NCCCn1ccnc1	-0.1% (inactive)
O=C(NC(c1ccc(Cl)cc1)c1cnccn1)C1CCN(Cc2ccc(Cl)cc2)CC1 (stereo not given)	0.1% (inactive)
CN1CCCc2cc(C#N)c(=O)[nH]c21	0% (inactive)
COc1cccc(CN(C)CC(O)COC(c2ccccc2)c2ccccc2C)c1 (stereo not given)	0.1% (inactive)
CCOC(=O)c1ccc(NC(=O)Cn2cnc3cc(C)c(C)cc32)cc1	3.2% (active)
Cc1ccccc1S(=O)(=O)Cc1ccc(C(=O)NCCN2CCCCC2C)o1 (stereo not given)	-0.3% (inactive)
COc1ccc(CC(=O)NC2CCSc3ccccc32)cc1OC (stereo not given)	0.1% (inactive)
CC(C)Nc1ncnc2c1ncn2[C@H]1CN(Cc2ccncc2)C[C@@H](CO)O1	0.2% (inactive)
CCc1[nH]nc(C(=O)N2CCCC(CNS(=O)(=O)c3cccs3)C2)c1C (stereo not given)	0.1% (inactive)
COCCCC1CCN(C(=O)C2CCC(=O)N(C3CCCCCC3)C2)CC1 (stereo not given)	-0.3% (inactive)
O=C(Nc1nnc(S(=O)(=O)N2CCCCCC2)s1)c1cccc(Br)c1	-0.2% (inactive)

SMILES	activation
O=S(=O)(Nc1ccc(O)c2ccccc12)c1ccc(OC(F)(F)F)cc1	2.6% (active)
CC1=CCC2C(=O)N(c3cccc(C(=O)NC(C)c4ccccc4)c3)C(=O)C2C1 (stereo not given)	0% (inactive)
O=C1CC(Cc2ccccc2)C(=O)N1c1ccc(Cl)cn1 (stereo not given)	-0.3% (inactive)
O=C(CN1CCCCC1)NC(=O)Nc1ccccc1F	0% (inactive)
O=C(Nc1ccccc1F)c1cc(S(=O)(=O)N2CCCCC2)cs1	0% (inactive)
COc1cc(C(=O)NCCOC(=O)c2cccc(N(C)C)c2)cc(OC)c1OC	0% (inactive)
COc1c(C)cc(C(O)c2ncc(-c3cccc(C(F)(F)F)c3)[nH]2)cc1C (stereo not given)	0.3% (inactive)
O=C(NCc1cccs1)C(=O)NCC1OCCCN1S(=O)(=O)c1ccc(F)cc1 (stereo not given)	0% (inactive)
O=S(=O)(c1ccc2ccccc2c1)N1CCN(S(=O)(=O)N2CCOCC2)CC1	0.1% (inactive)
CC(C)OC(=O)CN1C(=O)C(=O)c2ccccc21	14.6% (active)
CCCCN(CC)C(=O)C1CCCN(S(=O)(=O)c2cccc3nsnc23)C1 (stereo not given)	-0.1% (inactive)
COc1cc(-c2nnc(NC(=O)CS(=O)(=O)c3ccc(Cl)cc3)o2)cc(OC)c1OC	0.5% (inactive)
O=c1ccc2cc(S(=O)(=O)N3CCN(c4ccccc4)CC3)ccc2o1	8.4% (active)
O=C(CCNS(=O)(=O)c1ccc(Br)s1)NCc1ccccc1Cl	0.5% (inactive)
CCOc1ccc(CCNC(=O)CCc2nnc3ccc(N4CCCC4)nn23)cc1OCC	0.3% (inactive)
COC(=O)c1ccc(C(=O)NC2CC(C)(C)Cc3c2cnn3-c2ccc(F)cc2)nc1 (stereo not given)	0% (inactive)
Cc1nnc(NC(=O)CCC(=O)N2CCC(C)CC2)s1	-0.2% (inactive)
CCOc1ccc(C(=O)Nc2cccc(SC)c2)cc1	0.3% (inactive)
O=C(OCC(=O)N1CCc2ccccc21)c1ccc([N+](=O)[O-])cc1	0.1% (inactive)
Cc1cccn2c(=O)nc(SCC(=O)NCc3ccccc3Cl)nc12	0.1% (inactive)
O=C(c1ccc(F)cc1)C1CCN(Cc2cn[nH]c2-c2ccccc2)CC1	-0.1% (inactive)
O=C(Cc1ccc(S(=O)(=O)N2CCOCC2)s1)N1CCN(c2ccc(C(F)(F)F)cc2[N+](=O)[O-])CC1	0.7% (inactive)
Cc1ccc(OCC(O)CN2CCN(CC(O)COc3ccc(C)cc3Cl)CC2)c(Cl)c1 (stereo not given)	3.9% (active)
CCc1ccccc1S(=O)(=O)Cc1ccc(C(=O)NCCc2ccccc2)o1	13% (active)

SMILES	activation
O=C(Cn1ncc2c3ccccc3n(Cc3ccccc3)c2c1=O)NCc1ccccn1	-0.4% (inactive)
COc1ccc(F)cc1S(=O)(=O)N1CCCCC1	-0.1% (inactive)
CCCS(=O)(=O)N1CCC(CCOc2ccccc2)(C(=O)OCC)CC1	-0.1% (inactive)
COc1ccccc1C1SCCN1C(=O)c1ccc([N+](=O)[O-])cc1 (stereo not given)	6.9% (active)
Cc1ccc(S(=O)(=O)N2CCN(CC(=O)N/N=C/c3ccc(Br)s3)CC2)cc1	-0.1% (inactive)
Cc1cc(=O)oc(C)c1C(=O)NC1CC(C)(C)NC(C)(C)C1	-0.1% (inactive)
Cc1nn(Cc2ccc(Cl)cc2)c(Cl)c1/C=N/NC(=O)CNc1ccccc1F	0.9% (inactive)
COc1ccccc1N1CCN(C(=O)c2cc(=O)c3cc(C)cc(C)c3o2)CC1	-0.2% (inactive)
COc1cccc(NC(=O)N(C)C[C@@H]2Oc3ncc(Br)cc3C(=O)N([C@@H](C)CO)C[C@H]2C)c1	0.2% (inactive)
Cc1c(CN2CCC(CO)(CCOc3ccccc3)CC2)[nH]c2ccc(Cl)cc12	2.4% (inactive)
CN1CCN(S(=O)(=O)c2cccc(C(=O)Nc3cccc(S(N)(=O)=O)c3)c2)CC1	-0.1% (inactive)
O=C(NCC1CCCCC1)NCC1CCCCC1	-0.2% (inactive)
CN1OC(COC(=O)c2ccc(Cl)cc2)CC1c1ccccc1 (stereo not given)	0.1% (inactive)
CCOC(=O)C1(CCOc2ccccc2)CCN(C(=O)c2cncs2)CC1	0.1% (inactive)
CN(Cc1ccccc1)CC(O)COc1ccc(CNCc2cc3ccccc3s2)cc1 (stereo not given)	4.3% (active)
Cc1nc(N)nc(Cl)c1CCC1OCCO1	0.5% (inactive)
COCCc1nn2c(=O)cc(COC(=O)c3cc(OC)c(OC)c(OC)c3)nc2s1	-0.1% (inactive)
O=C(Nc1nncs1)c1cccc(S(=O)(=O)N2CCCCC2)c1	-0.2% (inactive)
CN(CC(=O)Nc1cccc(F)c1)C(=O)C1=COCCO1	0.1% (inactive)
CCOc1ccc(C(=O)Nc2c3c(nn2-c2ccccc2)CS(=O)(=O)C3)cc1	0.3% (inactive)
CC(C)N(C(=O)CSc1nc(COc2ccccc2)nc2ccccc12)C(C)C	0.2% (inactive)
O=S(=O)(c1ccc(Br)cc1)N1CCC(c2nc3ccccc3[nH]2)CC1	0.7% (inactive)
Cc1[nH]c(C)c(S(=O)(=O)N2CCN(c3cccc(C(F)(F)F)c3)CC2)c1C(=O)N1CCCCC1	-0.4% (inactive)
Cn1nccc1C(=O)NC1CCCc2c1cnn2-c1ccc(F)cc1F (stereo not given)	5% (active)

SMILES	activation
c1ccc2c(NC3C4CC5CC(C4)CC3C5)nc(N3CCOCC3)nc2c1 (stereo not given)	0.7% (inactive)
CCOc1ccccc1Nc1nnc(SCC(=O)NCC2CCCO2)s1 (stereo not given)	5.2% (active)
COc1ccc(OCc2cc(C(=O)N3CCCC3)no2)c2ccccc12	0.3% (inactive)
OC[C@@H]1CN(Cc2ccc(-c3ccccc3)cc2)C[C@H](n2cnc3c(NC4CCCC4)ncnc32)O1	7.5% (active)
CCCCNCc1ccc(SC)cc1	0.3% (inactive)
O=C(O)c1ccccc1-c1cccc2nncn12	0.1% (inactive)
CC(NC(=O)COC(=O)Cn1cc(C(F)(F)F)ccc1=O)c1ccccc1 (stereo not given)	-0.1% (inactive)
O=C(COc1cccc(Cl)c1)NCc1ccccc1	0.1% (inactive)
CCOc1ccc(OCC(=O)Nc2c3c(nn2C(C)(C)C)CS(=O)(=O)C3)cc1	7.3% (active)
Clc1ccc(-c2cc(C3CCNCC3)[nH]n2)c(Cl)c1	11.1% (active)
CC[C@]12c3[nH]c4cc(CCC(=O)N(C)C)ccc4c3CCN1C(=O)[C@@H](CC(=O)NCC13CC4CC(CC(C4)C1)C3)C[C@@H]2C(=O)N1CCN(C(=O)C2CC2)CC1	-0.1% (inactive)
COc1ccc(NC(=O)CSc2nnc(C3CC3)n2C)cc1S(=O)(=O)N1CCCCC1	-0.1% (inactive)
COCCNC(=O)C(OC(=O)c1cccs1)c1ccc(F)cc1 (stereo not given)	-0.1% (inactive)
Cc1cccc(OCC(O)CN2CCN(S(=O)(=O)c3ccc(C)cc3C)CC2)c1 (stereo not given)	0.1% (inactive)
O=S(=O)(c1ccc(Cl)cc1)c1nc(-c2ccccc2F)oc1NCCN1CCOCC1	0.2% (inactive)
O=C(/C(=N\O)n1cncn1)c1ccc(Br)cc1Br	0.2% (inactive)
NC(=O)COC(=O)c1cc(S(=O)(=O)N2CCN(c3ccccc3)CC2)ccc1Cl	-1.4% (inactive)
Cc1cc(C)c(S(=O)(=O)n2cc(C(C)C(N)C(=O)O)c3ccccc32)c(C)c1 (stereo not given)	-0.2% (inactive)
COc1ccc(-c2oc(/N=C/N3CCCC3)c(C#N)c2-c2ccc(OC)cc2)cc1	0.1% (inactive)
CCCCN(CC)CCCNC(=O)c1ccc(CSc2nc3ccncc3[nH]2)cc1	-0.1% (inactive)
CN(C)N1C(N)=C(C#N)C(c2ccc(Br)cc2)C2=C1CCCC2=O (stereo not given)	0% (inactive)
COCc1c(C(=O)OCC(=O)Nc2ccc(OC(F)F)cc2)oc2ccccc12	0.1% (inactive)
CC(=O)Oc1cccc(N2C(=O)C3CC=C(Cl)CC3C2=O)c1 (stereo not given)	2.9% (active)
